NPSR antag – neuropeptide S receptor (human) antagonism, cAMP; Q6W5P4; CHO-NPSR cells, cAMP TR-FRET, antagonist mode; Potency, µM (series often up to 38.3 µM), hits mostly inhibitors; 1% of 220,000 active; AID 1461; note: nearly all actives have a fitted effect of over 50% in size
ALDH1A1 block – ALDH1A1 (human) enzyme inhibition | P00352 | AID 1030 | Purified ALDH1A1, NADH fluorescence, propionaldehyde substrate | 7.3% of 220,000 active | Potency, µM (highest dose often 75.3 µM), hits mostly inhibitors; active = well fitted inhibition curve with a large enough effect, not every such curve was filed as active; inconclusive = small, poorly fitted or top-dose-only effect, or another doubt; inactive = no such curve, though single readings can be large or run the other way
Target sequence (P00352 whole entry, looked up): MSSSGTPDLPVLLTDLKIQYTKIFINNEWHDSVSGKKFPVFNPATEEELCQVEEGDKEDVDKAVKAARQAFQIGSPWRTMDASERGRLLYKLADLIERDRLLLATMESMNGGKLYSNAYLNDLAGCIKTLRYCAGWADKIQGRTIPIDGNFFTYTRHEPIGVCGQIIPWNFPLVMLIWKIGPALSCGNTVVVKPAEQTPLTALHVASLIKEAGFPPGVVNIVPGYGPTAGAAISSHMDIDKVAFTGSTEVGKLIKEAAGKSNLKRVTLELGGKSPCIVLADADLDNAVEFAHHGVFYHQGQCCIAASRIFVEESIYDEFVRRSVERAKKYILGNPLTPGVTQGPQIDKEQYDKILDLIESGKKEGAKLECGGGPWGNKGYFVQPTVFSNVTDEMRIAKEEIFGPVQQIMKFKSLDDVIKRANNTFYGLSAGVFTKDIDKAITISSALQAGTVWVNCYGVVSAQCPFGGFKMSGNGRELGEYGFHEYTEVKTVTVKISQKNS
IMPase Li inh – IMPase inhibition in cells with lithium potentiation. CHO-M1 cells, IP1 TR-FRET (IP-One), carbachol + lithium. Potency, µM (top dose mostly 59.4 µM), most hits filed as inhibitors. 0.35% of 210,000 active. AID 1457;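 note: IP1 builds up when IMPase is blocked and the TR-FRET signal falls; nearly all actives have a fitted effect of over 50% in size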
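Test compounds were applied to CHO-M1 cells previously cultured for 16–30 h at 2000 per well. A small lithium amount accompanied them; after 30 min at 37C, IP1 was quantified by TR-FRET.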
IMPase inh – cell-permeable inhibitors of inositol monophosphatase (IMPase); P97697; CHO-M1 cells, IP1 accumulation, HTRF TR-FRET ratio; inhibition (IP1 accumulation), % at 46.1 µM; 120,000 tested, under 10 active; active = well fitted curve in the direction sought with a large enough effect in the signal ratio, not every such curve was filed as active; inconclusive = small, poorly fitted or top-dose-only effect, or a change in a side signal; inactive = no such curve, though single readings can be large or run the other way; the % refers to the signal ratio;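 note: cells stimulated with carbachol in lithium chloride buffer; higher means more IMPase inhibition seen as more IP1 and lower FRET ratio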
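Elevated IP1 in lysates lowers TR-FRET signal (665/620 ratio and 620 channel reported). Cells were CHO-M1, given carbachol (50 uM as added) plus 50mM LiCl, pH 7.4, 30 min, 37C; compounds titrated up to 46 uM; AC50 by Hill equation.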
HPGD inh – inhibitors of human 15-hydroxyprostaglandin dehydrogenase (HPGD); P15428; purified HPGD, NADH fluorescence kinetic, PGE2 substrate; Potency, µM, most hits filed as inhibitors; 4.3% of 150,000 active; AID 894; active = well fitted inhibition curve with a large enough effect, not every such curve was filed as active; inconclusive = small, poorly fitted or top-dose-only effect, or another doubt; inactive = no such curve, though single readings can be large or run the other way
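NADH formation kinetics: reaction with 30 uM PGE2 and 1 mM NAD+ (final), 20 nM enzyme, Tris-HCl pH 8 with Tween 20, after 15 min compound preincubation at room temperature. Fluorescence change, last versus first of five reads.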
PNC inhibitor – inhibitors of perinucleolar compartment assembly; PC3M PTB-GFP, PNC prevalence imaging, 16 h; hits give low values; 3.1% of 140,000 active; AID 2417; activity change (PNC), negative = inhibition, % at 10 µM;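 active = readout at or below -70, meaning at least 70% loss of cells showing the perinucleolar compartment, a nuclear body marking cancer cells; inconclusive = readout between -30 and a set limit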
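Read-out is percentage of cells bearing a perinucleolar compartment, from automated 20x imaging of fixed, Hoechst-stained PC3M PTB-GFP cells. Cells were seeded 4 h, then exposed 16 h to compound (23 nl of library stock) in duplicate plates.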
Numbers stand for hits; n = inactive; u = inconclusive; x = no result given; [ ] = remark or other dose. An excerpt weighted towards active compounds, which were near 11% of everything screened. Unless noted, calls come from the whole dose curve; as a rule, active = well fitted curve in the direction sought with a large enough effect; inconclusive = small, poorly fitted or top-dose-only effect, or another doubt; inactive = no such curve, though single readings can be large; an effect the other way counts as inactive or inconclusive.

SMILES | NPSR antag | ALDH1A1 block | IMPase Li inh | IMPase inh | HPGD inh | PNC inhibitor
CCOc1ccc(-c2cc(C(F)(F)F)c(C#N)c(SCC(=O)Nc3ccccc3)n2)cc1 | x | x | x | n | x | x
CCCc1cc(=O)[nH]c(SCc2cc(=O)oc3cc(C)c(C(C)C)cc23)n1 | n | u | n | x | 16µM | n
O=C(Nc1ccccc1)[C@@H]1[C@@H]2C(=O)N(c3ccc(F)cc3)C(=O)[C@@H]2[C@H]2C=CC=NN21 | n | u | x | x | x | x
CC(C)NS(=O)(=O)c1ccc(CCC(=O)N2CCc3ccccc3C2)cc1 | n | n | n | x | x | x
Cc1c(C(=O)N(C)C2CCCCC2)sc2nc3ccc(N)cc3n12 | x | u | n | x | 8.9µM | x
CC(=O)N1CC2(C)CN(C(C)=O)CC(C)(C1)C2O (configuration not stated) | n | n | n | n | n | n
O=C(COC(=O)c1ccccc1Br)NCCC1=CCCCC1 | n | n | n | x | x | x
S=c1[nH]nc(CSc2nc3ccccc3s2)o1 | n | 18µM | n | n | n | n
Clc1ccc(CSc2nnc(-c3cccnc3)n2Cc2ccco2)c(Cl)c1 | n | 4.5µM | n | n[9.22 µM] | 14µM | n
Cc1nn(CCCC(=O)Nc2ccc(Br)cc2F)c(C)c1[N+](=O)[O-] | n | n | n | x | x | x
CCC(NC(=O)NCc1ccccc1)(C(F)(F)F)C(F)(F)F | n | n | n | n | n | n
COC(=O)c1ccc(SCC(=O)NC2CCCC2)c([N+](=O)[O-])c1 | n | n | n | x | 35µM | n
COc1ccc(-c2noc(CCCC(=O)Nc3cccnc3)n2)cc1OC | n[7.67 µM] | x | x | x | x | x
CCOC(=O)N1CCN(C(=O)Cc2ccc(Cl)cc2)CC1 | n | n | x | n | x | u
CSc1c(CC(=O)Nc2ccc(F)cc2)n(Cc2ccccc2)c2ccccc12 | n | n | n | n | n | n
Cc1cc(N/N=C/c2ccc([N+](=O)[O-])o2)nc2ccccc12 | n | n | n | x | x | x
N#C/C(=C\c1ccc(-c2ccc([N+](=O)[O-])cc2)o1)C(=O)Nc1nc(-c2cccs2)cs1 | n | x | x | x | x | x
CCc1ccc2c(CN3CCN(S(=O)(=O)c4cccs4)CC3)cc(=O)oc2c1 | n | 12.6µM | n | n | n | u
CC1CCN(C(=O)C2CCN(C(=O)c3cc4sccc4n3Cc3ccc(F)cc3)CC2)CC1 | u | 14.1µM | n | n | n | n
Cc1ccc(NC(=O)C2=C(c3ccccc3)S(=O)(=O)CCS2(=O)=O)cc1 | 10µM | n | n | x | x | x
COc1ccc(N2C(=O)CC(N3CCN(Cc4ccc5c(c4)OCO5)CC3)C2=O)cc1 (configuration not stated) | n | 28µM | n | x | x | x
COc1ccc(CNc2ccc(-c3ccc(OC)cc3)nn2)cc1 | n | n | n | n[9.22 µM] | n | -87.9
Cc1ccccc1OCc1nc2ccccc2c(=O)n1/N=C/c1c[nH]c2ccccc12 | n | n | n | x | n | -123
CCCCC1=CC2=CC(=O)C(C)(OC(=O)CC)C(=O)C2=CN1Cc1ccco1 (configuration not stated) | n | n[13.5 µM] | n | x | n | x
Cc1c(Cl)cccc1NC(=S)NCCC(C)C | n | n | n | n | n | u
SMILES | NPSR antag | ALDH1A1 block | IMPase Li inh | IMPase inh | HPGD inh | PNC inhibitor
CCCCCc1cc(=O)oc2c(C(CCN3CCCC(C)C3)c3cc(OC)c(OC)c(OC)c3)c(OC)cc(OC)c12 (configuration not stated) | 6.3µM | x | x | x | x | x
CCCCC1(C)OC(=O)C(=Cc2c[nH]c3ccccc23)C(=O)O1 (configuration not stated) | n | n | n | x | x | x
COc1cc(C(=O)Nc2ccc(S(=O)(=O)N3CCCCC3C)cc2)cc(OC)c1OC (configuration not stated) | n | u | n | n | n | u
Cc1ccc(C)c(S(=O)(=O)N=Nc2c(O)[nH]c3ccccc23)c1 | n | 10µM | n | x | x | x
COc1ccc(-c2noc(CCC(=O)NCc3cccnc3)n2)cc1 | n | n | x | n | x | n
O=C(CSc1nc2ccccc2c(=O)[nH]1)c1cccs1 | n | n | n | n | 12.6µM | u
O=C(NC(=S)Nc1ccc(S(=O)(=O)Nc2nccs2)cc1)c1ccc(Br)o1 | n | 31.6µM | n | x | x | x
Cn1cc(CNC(=O)/C=C/c2ccc(Cl)cc2)cn1 | n | n | n | x | n | n
CC(C)(C)c1ccc(C(=O)Nc2ccc(O)c3c(=O)cc(-c4ccccc4Cl)oc23)cc1 | n | x | x | x | x | x
C[C@@H](CC(=O)O)[C@@H](N)C(=O)O | x | n | n | n | n | x
CSc1nc(-c2ccccc2)nn1C(=O)c1ccco1 | n | n | n | n | n | n
Cc1noc(NC(=O)c2ccccc2)c1C#N | n | 10µM | n | n | n | n
COc1ccc(CC(=O)Nc2ccc(S(=O)(=O)Nc3cc(C)on3)cc2)cc1 | n | n | n | n | u | n
Cc1ccc(C(=O)OCn2ncc(Cl)c(Cl)c2=O)cc1 | u | 1.4µM | n | n | 28µM | u
COCCNC(=S)N/N=C(\C)c1ccccc1F | n | u | n | x | x | x
CCOC(=O)c1ccc(N/C=C2/CCCC(C)C2=O)cc1 (configuration not stated) | n | u | n | n | n | n
O=C(COc1ccccc1)N1CCN=C1c1ccccc1 | n | n | n | n | n | n
Cc1c(C(=O)OCC(=O)c2ccc3c(c2)OCCO3)oc2ccccc12 | n | n | n | n | n | n
CC1(C)Cc2c(c(-c3ccccc3)[nH]c(=O)c2C#N)CS1 | n | 28.2µM | n | n | u | n
Cc1ccc(S(=O)(=O)NCCOCCNS(=O)(=O)c2ccc(C)cc2)cc1 | n[7.67 µM] | 13µM | n | n | n | n
Cc1nc2ccccc2c(=O)n1CC(=O)N1CCOCC1 | n | n | n | n | n | -85
CN(C)S(=O)(=O)N1CCN(C(=O)N2CCCCCC2)CC1 | n | n | n | n | n | n
Cn1cc(Br)c(C(=O)NC(=S)N2CCN(c3ccccn3)CC2)n1 | n | n | n | x | n | -86.4
C=CCn1c(N)c(C(=O)OCC)sc1=S | n | n | n | n | n | n
CCOC(=O)c1csc(NC(=O)CSc2nnnn2-c2ccc3c(c2)OCCO3)n1 | n | n | n | u | n | -88
O=C(CCl)N(c1ccc(Cl)cc1)c1c[nH]c2ccccc12 | 7.94µM | 7.08µM | n | n | n | n
Nc1sc2c(c1C(=O)c1ccccc1)CCCC2 | n | 14µM | n | n | u | n
